From PubChem BioAssay AID602252 (Broad Institute, 2012)
About 2,700 (0.9%) of roughly 300,000 compounds were called active.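 Rule for the calls: active = mean inhibition of at least 30% with at least half of replicates also reaching 30%; inconclusive = no clear call, values can overlap the other calls; inactive = the rest.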 For the sample, actives were picked, then their nearest neighbours and some compounds at random.

molecular target: Golgi-associated PDZ and coiled-coil motif-containing protein (Homo sapiens) (UniProt Q9HD26); assay: untagged CAL PDZ binding inhibitors, primary screen, biochemical, fluorescence polarization, HTS (AID 602252); details: purified CAL PDZ, TMR-peptide fluorescence polarization, 1 h; at 24.9 µM; hits give high values;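 note: 0% = DMSO neutral control and 100% = excess unlabeled competitor peptide PRC23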

inhibition, inactive:
Cc1oc2nc(SCC(=O)NCc3cccnc3)nc(N)c2c1C -4.94%
CCOc1ccc(CCNC(=O)COC(=O)C2CCN(S(=O)(=O)c3ccccc3)CC2)cc1OCC -1.05%
Cc1ccccc1OC/C(O)=C(\C#N)c1nc2ccccc2[nH]1 4.87%
O=[N+]([O-])c1cccc(S(=O)(=O)NCc2ccccn2)c1 -3.81%
C[C@H](O)[C@@H]1C(=O)N2CCc3ccc(N4CCOCC4)cc3[C@@H]2C[C@@H]1N(C)C(=O)C(C)(C)C -2.27%
O=C1CN(C(=O)COC(=O)/C=C/c2ccc(F)cc2)c2ccccc2N1 -2.46%
CSCCC(NC(=O)c1ccccc1)C(=O)N1CCCCCCC1 (stereo not given) -1.09%
COc1ccc(C(CNC(=O)c2cccc(S(=O)(=O)Nc3ccc(Br)cc3)c2)N(C)C)cc1 (stereo not given) -3.75%
O=C(CNC(=O)c1ccc(F)cc1)c1ccccc1 -6.34%
C=CC[C@@H](CC(=O)N[C@H](CO)Cc1ccccc1)C(=O)N[C@H](C)COC(=O)[C@@H](CC=C)Cc1ccc(F)cc1 4.91%
CN(C(=O)c1cccc(NC(=O)Cc2ccc(NC(=O)C3CCCN(C(=O)C4CCCC4)C3)cc2)c1)C1CCC1 (stereo not given) 4.34%
CC(=O)Nc1ccc(S(=O)(=O)NCC(=O)OCC(=O)c2ccc[nH]2)cc1 -5.59%
Cc1ccccc1-n1nnc2c(=O)oc3ccccc3c21 0.078%
CC(C)/C=N/NC(=O)c1cc(Br)ccc1O -1.22%
O=S(=O)(Cc1ccc(Cl)cc1Cl)c1ccc(Cl)cc1 -1.54%
CC(C)[C@@H](C(=O)OCC(=O)c1ccc2c(c1)NC(=O)CO2)N1C(=O)c2ccccc2C1=O -3.95%
Cc1cnc(NC(=O)CSc2c(Cl)cccc2Cl)s1 -4.72%
N#CC1=C(N)Oc2cc(N)ccc2C1c1ccccc1 (stereo not given) 2.39%
CCCCN1CC(CO)Oc2cccc(F)c2S1(=O)=O (stereo not given) -3.69%
COc1cccc(NC(=O)N2CCC(NC(=O)C(Cc3cccc(C)c3)NC(C)=O)CC2)c1 (stereo not given) -5.2%
CC1CCCCC12NC(=O)N(CC(=O)OCc1c(F)cccc1Cl)C2=O (stereo not given) -9.25%
Cc1noc(NS(=O)(=O)c2ccc(NC(=O)C34CCC(CC3)C4)cc2)c1C -5.91%
CCOC(=O)c1ccccc1OC(=O)Oc1ccccc1C(=O)OCC 1.49%
O=C(NCCN1CCOC1=O)C1CCC(=O)N(CCc2ccc(Cl)cc2)C1 (stereo not given) -3.91%
O=C(OCC(=O)N1CCN(C(=O)c2ccco2)CC1)c1c(Cl)cccc1Cl -0.558%
COc1ccc(Nc2ncnc3ccc(Br)cc23)c(OC)c1 -10.3%
O=C(Nc1cccc(S(=O)(=O)N2CCOCC2)c1)C12CC3CC(CC(C3)C1)C2 -2.14%
O=C(NCc1ccccc1Cl)C1CCN(S(=O)(=O)c2cccc3nonc23)CC1 -3.79%
NC(=O)CSc1nnc(NC(=O)c2ccc3ccccc3c2)s1 -4.05%
CCCCCCCCNS(=O)(=O)CCNC1CCCCC1 0.068%
COc1ccc2c(c1)[C@H]1[C@H](CO2)[C@H](c2ccccc2)[C@]2(C)C(=O)Nc3cc(F)c(F)cc3C(=O)N12 -3.04%
COc1ccc(/C=C(/NC(=O)c2ccccc2)C(=O)Nc2cccc(C(=O)O)c2)cc1 -4.34%
CC(=O)Nc1ccc(S(=O)(=O)Nc2ccc(N3CCCCC3)cc2)cc1 -0.222%
Cc1ccccc1NC(=O)NC1(C(=O)N2CCCC2)CCCCC1 -0.684%
O=C(O)c1ccc(/C=N/NC(=S)NCc2ccccc2)cc1 -1.3%
Cc1ccc(S(=O)(=O)N2CCN(C(=O)COC(=O)/C=C/c3cccc(Cl)c3)CC2)c(C)c1 -0.868%
COc1ccc(CNC(=O)C2CCN(S(=O)(=O)N3CCOCC3)CC2)cc1 -1.68%
Oc1ccc(/C=N/Nc2nc(-c3ccccc3F)nc3ccccc23)c(O)c1 4.73%
CC(NCCO)C(=O)C12CC3CC(CC(C3)C1)C2 (stereo not given) 4.83%
COc1ccc(/C=C2/CCCc3ccccc3C2=O)cc1 1.76%
Oc1[nH]c2ccccc2c1N=Nc1c(F)c(F)c(F)c(F)c1F -3.27%
COc1ccccc1C(=O)NCCC(=O)NCC(c1ccco1)N1CCCCC1 (stereo not given) 2.93%
CCN(CC(=O)NCc1ccc(Cl)cc1)C(=O)c1c(C)noc1C -2.21%
COc1ccc(-c2ccc(CCC(=O)O)n2-c2ccc(O)cc2)cc1 -0.609%

inhibition, active:
CC1=NN(c2ccc(Cl)c(C(=O)O)c2)C(=O)/C1=C/c1ccc(-c2ccccc2[N+](=O)[O-])o1 64%
O=C(O)c1ccc(S(=O)(=O)N2CCOCC2)o1 32.5%
CN(c1ccc(OCC(=O)NC2=NCCS2)cc1)S(=O)(=O)c1ccc(F)cc1 81.4%
Cn1c(CCC(=O)Nc2ccccc2F)nnc1SCC(=O)Nc1ccccc1Cl 63.9%
C=CCNc1cnn(-c2ccc(C)cc2)c(=O)c1Cl 82%
CCOc1ccc(NC(=O)CN(C)CC(=O)NC(C)c2ccccc2)cc1OCC (stereo not given) 39.5%
O=C(N/N=C/c1ccc(OCc2ccccc2)cc1)c1ccc(O)cc1 83.5%
CCc1cccc(C)c1NC(=O)COC(=O)CC1CCCC1 31.1%
Cc1[nH]n(-c2ccc([N+](=O)[O-])cc2)c(=O)c1C=NCCN1CCN(C(=O)c2ccccc2F)CC1 51.8%
O=C(Nc1nnc(SCc2c(Cl)cccc2Cl)s1)c1cccc([N+](=O)[O-])c1 76.9%
O=C(OCC(=O)N1CCOCC1)c1ccc(N2CCOCC2)c([N+](=O)[O-])c1 53.8%
